Only some compounds are listed: those with a hit (about 3.4% of all), similar ones and a draw of the others.
PAFAH1B2 FP inh – blocks human PAF acetylhydrolase 1b catalytic subunit 2 | recombinant PAFAH1B2, FP-rhodamine activity probe, fluorescence polarization | inhibition, % at 3.39 µM | 340,000 tested, 1.2% active | AID 492953;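 active means inhibition above the mean of all tested compounds plus 3 SD, cut at about 24% in these data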
Target sequence (P68402 whole entry, looked up): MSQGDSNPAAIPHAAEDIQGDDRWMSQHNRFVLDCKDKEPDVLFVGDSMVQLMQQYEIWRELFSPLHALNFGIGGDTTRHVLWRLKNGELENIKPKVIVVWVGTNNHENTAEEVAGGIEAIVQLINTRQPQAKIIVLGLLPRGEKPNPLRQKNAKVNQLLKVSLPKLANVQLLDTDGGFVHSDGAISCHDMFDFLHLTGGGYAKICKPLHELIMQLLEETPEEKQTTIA
PP5 inh – PP5 (human) phosphatase inhibition; P53041; purified PP5c, OMFP substrate fluorescence; 320,000 tested, 0.18% active; inhibition, % at 6.7 µM;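 active means inhibition above the campaign's mean inhibition across all tested compounds plus 3 SD, cut at about 9.5% in these data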
pPAFAH inh – inhibitors of human plasma PAF acetylhydrolase (pPAFAH) | Q13093 | recombinant pPAFAH, FP-rhodamine probe fluorescence polarization | inhibition, % at 3.39 µM | 330,000 tested, 1.5% active | AID 463082;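 active means inhibition above the mean inhibition across the screen plus 3 SD, cut at about 25% in these data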;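 further: inhibitors block binding of the rhodamine activity-based probe so polarization drops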
PP1 counter – counter-screen for PP5 inhibitors: inhibitors of human PP1-alpha. P62136. purified PP1alpha, OMFP fluorescence. inhibition, % at 6.7 µM. 320,000 tested, 0.9% active;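 active means inhibition above the mean inhibition of all tested compounds plus 3 SD, computed separately for each screening campaign, cut at about 15% in these data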
Target sequence (P62136 whole entry, looked up): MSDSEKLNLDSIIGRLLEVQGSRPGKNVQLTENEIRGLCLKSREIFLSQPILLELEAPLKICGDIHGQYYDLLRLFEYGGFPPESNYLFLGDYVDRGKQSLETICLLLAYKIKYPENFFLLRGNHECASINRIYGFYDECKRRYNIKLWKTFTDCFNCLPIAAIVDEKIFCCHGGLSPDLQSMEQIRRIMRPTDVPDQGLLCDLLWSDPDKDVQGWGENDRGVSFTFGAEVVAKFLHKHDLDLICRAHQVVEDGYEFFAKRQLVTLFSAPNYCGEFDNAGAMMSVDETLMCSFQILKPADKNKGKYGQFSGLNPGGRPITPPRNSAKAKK
PAFAH1B3 inh – PAFAH1B3 (human) inhibition. Q15102. recombinant PAFAH1B3, FP-rhodamine probe, fluorescence polarization. inhibition, % at 3.39 µM. 340,000 tested, 0.28% active;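 active means inhibition above the screen-wide average of all tested compounds plus 3 SD, cut at about 25% in these data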
PAFAH2 inh – inhibitors of human PAFAH2. inhibition, % at 3.39 µM. Q99487. recombinant PAFAH2, FP-rhodamine activity probe, fluorescence polarization. 340,000 tested, 0.99% active;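 active means inhibition above the mean over all tested compounds plus 3 SD, cut at about 30% in these data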;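 further: inhibitors block probe labeling of enzyme so polarization drops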
pPAFAH confirm – confirmation of human plasma PAF acetylhydrolase (pPAFAH) inhibitors. 2,300 tested, 72% active. recombinant pPAFAH, FP-Rh probe fluorescence polarization. shares compounds with pPAFAH inh. inhibition, % at 3.39 µM. AID 463230;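 active means mean inhibition of the triplicate above the hit cutoff set for the earlier primary screen, cut at about 25% in these data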
Of the large screens only hits and unclear results are named; the others gave an inactive call (follow-up assays come after a bar, where shown).

CCOCCCNC(=O)C1CCC(CNS(=O)(=O)c2ccc(OC)cc2)CC1 (stereo not drawn)	none
COCCN=C1Sc2nc3ccc(C)cc3cc2CN1Cc1cccs1	pPAFAH inh 40 | pPAFAH confirm 60
O=C1S/C(=C\C=C\c2ccco2)C(=O)N1c1ccc(O)cc1	pPAFAH inh 37 | pPAFAH confirm inactive
CCCCn1c(-c2ccco2)nc2oc3ccccc3c(=O)c2c1=O	none
CC(=O)Nc1ccc(S(=O)(=O)Nc2nc3ccccc3nc2Nc2ccc(S(N)(=O)=O)cc2)cc1	none
CCN(CC)S(=O)(=O)c1cccc(C(=O)N/N=C/c2cccc(O)c2O)c1	pPAFAH inh 41, PP1 counter 16 | pPAFAH confirm 29
CCOc1ccc(/C=C/C(=O)c2cc(Br)ccc(=O)c2O)cc1	pPAFAH inh 38 | pPAFAH confirm 28
O=C(N/N=C/c1ccc(-c2ccccc2Cl)o1)c1ccccc1	none
O=C(O)CCCN1C(=O)/C(=C/C=C/c2ccco2)SC1=S	pPAFAH inh 61, PP1 counter 24, PAFAH2 inh 32 | pPAFAH confirm inactive
COC(=O)c1ccc(NC(=O)Cn2nc(C(=O)Nc3ccc(C)cc3)ccc2=O)cc1	none
Cn1c2ccccc2c(=O)c2ccc(NCCc3cccs3)cc21	pPAFAH inh 38 (no result: PP5 inh, PP1 counter) | pPAFAH confirm inactive
CCc1ccc(/C=C/C(=O)c2cc(Br)ccc(=O)c2O)cc1	pPAFAH inh 70, PAFAH2 inh 34 | pPAFAH confirm 43
CCn1c(C)cc(/C=C2/SC(=S)NC2=O)c1C	none
Cc1ccc(C(=O)NNC(=O)CCCN2C(=O)/C(=C/c3ccccc3Cl)SC2=S)cc1	pPAFAH inh 46 | pPAFAH confirm 53
COc1ccc(Nc2ncnc3c2cnn3-c2ccccc2)cc1OC	none
Cc1nn(C)c(C(=O)Nc2ccn(C34CC5CC(CC(C5)C3)C4)n2)c1[N+](=O)[O-]	none
O=C(N/N=C1/CC2CCC1C2)c1cc2ccccc2cc1O (stereo not drawn)	pPAFAH inh 46 | pPAFAH confirm inactive
O=C(COC(=O)c1cccc(-n2cnnn2)c1)c1ccc(F)cc1	none
CCC(NS(=O)(=O)c1ccc(OC)cc1)C(=O)NCCc1ccccc1 (stereo not drawn)	none
C[C@H]1CN([C@@H](C)CO)C(=O)Cc2cc(NS(=O)(=O)c3ccc(Cl)cc3)ccc2O[C@@H]1CN(C)C(=O)Nc1cccc2ccccc12	pPAFAH inh 49 (no result: PP5 inh, PP1 counter) | pPAFAH confirm 54
O=C(O)c1ccc(N/N=C/c2ccc(-c3ccccc3Cl)o2)cc1	pPAFAH inh 45 | pPAFAH confirm inactive
Cc1ccc(-n2nc(C(=O)O)cc2-c2ccccc2Cl)cc1	none
CC1CCCC(NC(=O)CNC(=O)c2cccs2)C1C (stereo not drawn)	none
Cc1ccc2nc(-c3ccccc3)cc(C(=O)NCC3CCCO3)c2c1 (stereo not drawn)	none (no result: PAFAH1B2 FP inh, PAFAH1B3 inh, PAFAH2 inh)
Cc1cc(C=O)c(O)cc1O	none
O=c1[nH]c(C2CCN(S(=O)(=O)c3ccc(C(F)(F)F)cc3)CC2)nc2c1nnn2Cc1cccc(F)c1	none
CC(Cc1ccc(O)c(O)c1)C(C)Cc1ccc(O)c(O)c1 (stereo not drawn)	pPAFAH inh 70 (no result: PAFAH1B2 FP inh, PAFAH1B3 inh, PAFAH2 inh) | pPAFAH confirm 79
COc1ccccc1N1C(=O)c2ccc(C(=O)Nc3nccs3)cc2C1=O	pPAFAH inh 43 (no result: PAFAH1B2 FP inh, PAFAH1B3 inh, PAFAH2 inh) | pPAFAH confirm inactive
COc1ccccc1N1CCN(C(=O)c2coc(=O)c(Br)c2)CC1	none
CCOc1ccc2[nH]c3c(N4CCN(c5ccccn5)CC4)ncnc3c2c1	pPAFAH inh 44 | pPAFAH confirm inactive
Cc1cc(C)n(Cc2ccc(C(=O)NN)o2)n1	none
CCC[N+](C)(C)C(C)C(OC(C)=O)c1ccccc1 (stereo not drawn)	none
C=C(C)CC(NCCc1ccccc1)c1ccco1 (stereo not drawn)	none (no result: PP5 inh, pPAFAH inh, PP1 counter)
CCc1ccc(C2C(C#N)=C(N)Oc3cc(N)ccc32)cc1 (stereo not drawn)	pPAFAH inh 59 | pPAFAH confirm inactive
CCN=c1scc(C)n1/N=C/c1ccc(O)c(O)c1O	pPAFAH inh 46 | pPAFAH confirm inactive
O=C(c1cc(O)c(O)c([N+](=O)[O-])c1)c1ccccc1F	pPAFAH inh 59, PAFAH1B3 inh 29, PAFAH2 inh 68 | pPAFAH confirm 81
COc1ccc(CCn2c(C)cc(C(=O)CSc3nc(N)cc(=O)[nH]3)c2C)cc1	pPAFAH inh 35 | pPAFAH confirm 31
NS(=O)(=O)c1ccc(N=Nc2c(O)c(C(=O)O)cc3ccccc23)cc1	pPAFAH inh 41 | pPAFAH confirm 26
Cc1ccc(C(=O)CSc2nnc(-c3c[nH]c4ccccc34)o2)cc1	pPAFAH inh 48 | pPAFAH confirm inactive
O=C1CN(C(=O)N[C@@H](Cc2ccccc2)C(=O)N[C@@H](C(=O)O)c2ccccc2)c2ccccc2N1	none
CCOc1ccc(NS(=O)(=O)c2ccc(C(=O)NCC(c3ccc(OC)cc3)N3CCOCC3)cc2)cc1 (stereo not drawn)	pPAFAH inh 50 | pPAFAH confirm 59
O=C(Nc1ccc2nc(-c3ccco3)c(-c3ccco3)nc2c1)N1CCN(c2ccccn2)CC1	pPAFAH inh 37 | pPAFAH confirm 28
O=C(O)CN1C(=O)/C(=C\c2cc(Br)ccc2OCc2ccc(F)cc2)SC1=S	pPAFAH inh 51, PP1 counter 17, PAFAH2 inh 50 | pPAFAH confirm 63
CCOC(=O)c1c(NC(=O)CSc2nnc(N)s2)sc(C)c1-c1ccc(C)cc1	none
Cc1cc([N+](=O)[O-])nn1CC(=O)NNC(=S)Nc1ccc([N+](=O)[O-])cc1	none
COc1ccc(OC)c(Nc2cc(-c3ccccc3)nc(N)n2)c1	pPAFAH inh 43 (no result: PAFAH1B2 FP inh, PAFAH1B3 inh, PAFAH2 inh) | pPAFAH confirm 37
O=C(O)CC(C(=O)O)N1C(=O)/C(=C/c2ccc(-c3nc4ccccc4s3)o2)SC1=S (stereo not drawn)	pPAFAH inh 65, PAFAH2 inh 34 | pPAFAH confirm 42
N#CC1=C(N)Oc2cc(N)ccc2C1c1ccc(Cl)cc1 (stereo not drawn)	pPAFAH inh 43 | pPAFAH confirm inactive
CCCCNC(=O)c1sc(=S)n2c1[nH]c(=O)c1ccccc12	PAFAH1B2 FP inh 26, pPAFAH inh 35, PAFAH1B3 inh 31, PAFAH2 inh 38 | pPAFAH confirm 63
COc1ccc(-c2csc(Nc3cccc(C)n3)n2)cc1C	none (no result: PP5 inh, pPAFAH inh, PP1 counter)
O=C(O)CCc1ccc(-c2ccc(Br)cc2)n1Cc1ccco1	pPAFAH inh 45 | pPAFAH confirm 33
CNC(=O)c1cc2cc(Cc3ccccc3Cl)ccc2oc1=O	none
